IL-1B inflam inh: blocks inflammasome-driven IL-1 beta release | THP-1 LPS/ATP IL-1B secretion, AlphaLISA, 16 h; hits give low values | actives 4.7% (n = 360,000) | activity change, % at 57.5 µM; in the data active = activity change below about -50%; inconclusive = mostly about -30% to -49%; also: % is scaled to controls: 0 for no effect and ±100 for the full control effect
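THP-1 cells pretreated 1 hr with compounds (up to 57.5 uM final), then stimulated with LPS (250 ng/mL final) plus ATP (1.25 mM final); secreted IL-1B measured by AlphaLISA after 16 hr, decreased signal indicating inhibition.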
HepG2 tox: counter-screen for TGF-b inhibitors: cytotoxicity in HepG2 cells | HepG2 CAGA-GFP viability, ATP luminescence, 18 h | Potency, µM (highest dose often 46.1 µM), for the others: at the top dose activity change, negative = cytotoxicity, usual class: cytotoxic | actives 0.76% (n = 410,000); also: potency is read from the fitted curve at half-maximal effect
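HepG2 CAGA-GFP cells (1000/well, DMEM with 1% FBS) received compound, then TGF-beta at 500 pg/mL final, and were incubated 18 hours at 37 degrees C. Viability was read by CellTiter-Glo luminescence. Media-only wells were set as complete cell-killing and DMSO as no toxicity.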
DT40 TDP1 no CPT: qHTS for Inhibitors of human tyrosyl-DNA phosphodiesterase 1 (TDP1): qHTS in cells in absence of CPT; DT40 Tdp1-/- hTDP1 cells, no CPT, ATP luminescence, 48 h; Potency, µM (series often up to 46.2 µM), for the others: at the highest dose activity change, negative = growth inhibition, usual class: inhibitors; actives 15% (n = 420,000); AID 686978, 2013; also: potency is read from the fitted curve at half-maximal effect; % is scaled to controls: 0 for no effect and ±100 for the full control effect; nearly all actives have a fitted effect of over 55% in size
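Readout: luminescence from CellTiter-Glo after 30 min in the dark at RT. Cells: DT40 Tdp1-/- with stable hTDP1, 400/well. Exposure: compounds alone, ≥48 hr, 37 °C.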
DT40 TDP1 CPT: DT40-hTDP1 cell growth loss with CPT; chicken DT40 Tdp1-/-;hTDP1 cells + 20 nM CPT, ATP luminescence, 48 h; Potency, µM (doses to about 46.2 µM), without a hit: top-dose activity change, negative = growth inhibition, hits mostly inhibitors; actives 12% (n = 420,000); also: potency is read from the fitted curve at half-maximal effect; % is scaled to controls: 0 for no effect and ±100 for the full control effect; nearly all actives have a fitted effect of over 55% in size
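Cell growth measured by CellTiter-Glo luminescence after a minimum 48 h, 37 C compound exposure with 20 nM CPT in Tdp1-knockout DT40 cells stably expressing hTDP1, seeded 400/well; qHTS titration format.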
S-ASM inh: blocks human secretory acid sphingomyelinase | P17405 | Potency, µM (series often up to 57.5 µM), inactives show at the highest dose activity change, negative = inhibition, actives largely listed as inhibitors | placental ASM, HMU-PC fluorogenic substrate, 60 min | actives 0.006% (n = 340,000) | AID 504937; also: potency is read from the fitted curve at half-maximal effect
Target sequence (P17405 47-631 limits assumed): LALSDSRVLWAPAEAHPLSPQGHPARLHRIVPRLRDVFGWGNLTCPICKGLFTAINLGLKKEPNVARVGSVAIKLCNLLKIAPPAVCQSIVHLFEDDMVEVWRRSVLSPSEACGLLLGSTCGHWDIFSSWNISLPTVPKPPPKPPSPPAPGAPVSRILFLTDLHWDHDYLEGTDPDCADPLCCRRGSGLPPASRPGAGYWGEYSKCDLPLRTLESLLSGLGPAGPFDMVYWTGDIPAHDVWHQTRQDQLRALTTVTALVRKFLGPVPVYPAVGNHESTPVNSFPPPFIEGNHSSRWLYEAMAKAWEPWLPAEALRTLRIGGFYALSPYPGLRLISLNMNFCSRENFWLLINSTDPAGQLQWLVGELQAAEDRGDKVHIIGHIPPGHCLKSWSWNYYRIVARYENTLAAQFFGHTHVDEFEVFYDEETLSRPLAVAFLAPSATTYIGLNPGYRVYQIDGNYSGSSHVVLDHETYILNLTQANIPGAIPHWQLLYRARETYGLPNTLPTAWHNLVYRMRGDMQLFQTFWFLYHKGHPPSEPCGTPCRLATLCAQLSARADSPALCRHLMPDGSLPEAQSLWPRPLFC
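Fluorogenic HMU-PC substrate (9 uM final) is turned over by placental ASM in 60 min at 37 C after a 10 min compound preincubation. Reaction ended by alkaline stop (pH 10), with fluorescence read at 386/447 nm.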
TGFb inhibitor: blocks TGF-b signaling | actives 1.2% (n = 410,000) | AID 588855 | Potency, µM (doses to about 46.1 µM), inactives show at the highest dose activity, negative = inhibition, most hits filed as inhibitors | HepG2 CAGA-GFP TGF-b/SMAD3 reporter, GFP fluorescence, 18 h; TGF-beta stimulated, 500 pg/mL final; also: potency is read from the fitted curve at half-maximal effect; % is scaled to controls: 0 for no effect and ±100 for the full control effect; nearly all actives have a fitted effect of over 65% in size
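HEPG2 CAGA-GFP, 1000 cells/well; 2 h settle, 37 C; cpd via pin tool; TGF-b 500 pg/mL final; 18 h, 37 C; GFP imaging ex488/em500-530; %Activity normalised to -TGF-b and +DMSO controls; CRC fit, curve class.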
An asterisk follows results filed as active; ? = inconclusive; / = not tested or not shown; [ ] = remark or other dose. Most compounds without a hit are left out; they make up all but 19% or so of the library. Unless noted, calls follow the shape of the dose curve; as a rule, active = well fitted curve in the direction sought with a large enough effect; inconclusive = small, poorly fitted or top-dose-only effect, or another doubt; inactive = no such curve, though single readings can be large; an effect the other way counts as inactive or inconclusive.

SMILES | IL-1B inflam inh | HepG2 tox | DT40 TDP1 no CPT | DT40 TDP1 CPT | S-ASM inh | TGFb inhibitor
COc1cc(/C=N/NC(=O)CCn2cnc(-c3ccccc3)c2-c2ccccc2)ccc1O | -14 | 2% | 18µM* | ? | 83% | -9%
COc1ccc(C(=O)/C(C#N)=N/Nc2ccc([N+](=O)[O-])cc2)cc1 | 77 | -56% | 0.52µM* | 0.58µM* | -3% | ?
COc1ccc(Cn2ccnc2SCC(=O)Nc2ccccc2)cc1 | 0 | -42% | -12% | -12% | -3% | -20%
Cc1ccc(NC(=O)Cn2cnc3onc(-c4ccc(F)cc4)c3c2=O)c(Cl)c1 | / | -43% | -27% | -22% | / | -10%
COc1ccc(N(C(=O)c2ccco2)S(=O)(=O)c2cc(Cl)c(Cl)cc2Cl)cc1 | 39 | -14% | ? | 18µM* | 0% | -23%
CN(C(=O)c1cccc(NC(=O)Cc2ccc(NC(=O)C3CCCN(C(=O)CCc4ccccc4)C3)cc2)c1)C1CCCCC1 (stereo not given) | 1 | -3% | 16µM* | ? | -3% | ?
COc1ccc(C(c2c(NC(=O)c3ccccc3)sc(C)c2C)N2CCN(CCO)CC2)cc1 (stereo not given) | 4 | -11% | -1% | -6% | 1% | 0%
NC(=O)c1c(NC(=O)CN2C(=O)CCC2=O)sc2c1CCCCC2 | 0 | 2% | -20% | -5% | 0% | 5%
CC(=O)[C@H]1CCC2C3CC=C4C[C@@H](O)CC[C@]4(C)C3CC[C@@]21C (stereo not given in full) | 17 | 3% | ? | 18µM* | -1% | -5%
Cc1nc(SCc2nc3ccc(C(F)(F)F)cc3[nH]2)c2oc3ccccc3c2n1 | / | -55% | / | / | -28% | ?
CCN(CC)C1CCN(C(=O)c2cnn(-c3nccc(-c4ccccc4OC)n3)c2-c2ccco2)C1 (stereo not given) | / | / | -25% | -2%[9.04 µM] | / | /
CCc1ccc(N(C(=O)c2snc(C(N)=O)c2N)C(C(=O)NCC2CCCO2)c2cccs2)cc1 (stereo not given) | 14 | 14% | 21µM* | ? | 225% | 6%
CCOc1ccc2nc(N3CCCC(C(=O)NC4CCCC4)C3)sc2c1 (stereo not given) | 19 | -14% | 21µM* | ? | -11% | -4%
Cc1ccc(-n2ncc(C(=O)N3CCN(C4CCCCC4)CC3)c2C2CCN(C(=O)OC(C)(C)C)CC2)cc1C | / | 11% | 7.3µM* | 8.2µM* | / | -2%
COc1ccc2[nH]cc(S(=O)(=O)c3ccc(C(C)C)cc3)c(=O)c2c1 | 2 | 0% | -1% | -2% | 0% | -4%
Cc1c(NC(=O)CNCc2ccc3c(c2)OCO3)c(=O)n(-c2ccccc2)n1C | 6 | -6% | -12% | 8% | -2% | -7%
CCc1ccc(S(=O)(=O)c2cn(C)c3cc(N4CCC(C)CC4)c(F)cc3c2=O)cc1 | / | -1% | 15µM* | 15µM* | / | -10%
CCOC(=O)N1CCN(S(=O)(=O)c2ccc(C(=O)Nc3sc4c(c3C(N)=O)CC(C)(C)NC4(C)C)cc2)CC1 | -1 | -2% | 25% | -3% | -9% | -3%
O=c1c(=O)n(CCO)n(CCO)c(=O)n1CCO | 0 | -12% | 1% | 13% | / | -6%
O=C(OC(C(=O)Nc1ccc(Cl)cc1C(F)(F)F)c1ccccc1)c1c(Cl)cccc1Cl (stereo not given) | 0 | -13% | 13µM* | ? | -1% | -26%
COc1ccc(/C=C/C(=O)Nc2ccc(Cl)c(Cl)c2)cc1OC | / | -46% | 21µM* | ? | / | ?
CC(=O)c1sc(NC(=O)COc2ccccc2)nc1C | -16 | -13% | 2% | 0% | 5% | -17%
COc1cc(C(=O)NCCC(=O)NCc2c(F)cc(F)cc2F)cc(OC)c1OC | 2 | -1% | 20% | 6% | 3% | -3%
CCN1C(=NCCc2c[nH]c3ccccc23)N[C@@H](c2ccccc2)[C@H](C(=O)OC)[C@H]1C | 14 | -10% | 18µM* | 9.2µM* | 2% | 1%
Cc1ccc(-c2nn3c(C)nnc3s2)cc1NC(=O)CSc1ccc(Cl)cc1 | 23 | 3% | 18µM* | ? | -1% | 16%
SMILES | IL-1B inflam inh | HepG2 tox | DT40 TDP1 no CPT | DT40 TDP1 CPT | S-ASM inh | TGFb inhibitor
O=C(Nc1ccccc1)c1cc(C2CCCN(C(=O)CCc3ccccc3)C2)on1 (stereo not given) | 7 | -18% | ? | 26µM* | / | 20%
Cc1ccc(S(=O)(=O)N2CCOCC2)cc1C(=O)OC1CCOC1=O (stereo not given) | 5 | 0% | 0% | -11% | -1% | 7%
N#C[C@H]1C(O)C(O)c2ccccc2N1C(=O)c1ccccc1 (stereo not given in full) | 27 | 2% | -6% | 6% | -3% | -2%
CCn1c(SCC(=O)Nc2nc(C)cs2)nnc1-c1ccncc1 | 20 | -6% | 4% | -5% | 2% | 3%
COc1cc(-c2nc3ccc(Cl)cn3c2Nc2ccc3c(c2)OCO3)ccc1O | / | -65% | 13µM* | 15µM* | / | ?
COC(=O)C1=C(C)N(C(C)C)C(=O)C1(NC(=O)c1ccccc1OC)C(F)(F)F (stereo not given) | / | 2% | -23% | -22% | / | -29%
Cn1c(SCC(=O)c2ccc3c(c2)Cc2ccccc2-3)nnc1-c1ccccc1 | -13 | 10% | 29µM* | -29% | 10% | 30%
CC(=O)Nc1ccccc1-c1nc2ccc(C(=O)N3CCN(c4cc(C)ccc4C)CC3)cc2[nH]c1=O | -4 | -91% | 15µM* | ? | 166% | 6%
CSCCC(NC(=O)c1ccccc1Cl)C(=O)OCC(=O)N1CCCC1=O (stereo not given) | -1 | 6% | -2% | 2% | 0% | -15%
CCOc1ccc(NC(=O)[C@H](Cc2ccccc2)N2Cc3ccccc3C2=O)cc1 | / | 2% | -3% | 5% | / | -11%
CN(Cc1ccccc1)c1ccc(-c2nc(-c3ccccn3)no2)cc1[N+](=O)[O-] | / | -16% | 18µM* | ? | / | -4%
Cc1ccc2[nH]c3c(c2c1)CCC3=O | 14 | -9% | -10% | -4% | 6% | 1%
O=S(=O)(c1ccc(Br)cc1)c1nc(-c2ccco2)oc1SCc1ccccc1Cl | / | -13% | ? | 16µM* | / | 2%
OC(c1ccccc1)c1nc(-c2csc3ccccc23)cs1 (stereo not given) | 69 | -42% | -2% | ? | / | -27%
CCOC(=O)c1sc(N2C(=O)c3oc4ccc(C)cc4c(=O)c3C2c2ccccc2F)nc1C (stereo not given) | / | 3% | -7% | 18% | / | 23%
CC(=O)Nc1cc(C)nn1-c1nc(C)cc(C)n1 | 2 | 1% | -4% | -6% | 2% | -4%
COc1cccc(NS(=O)(=O)c2cc3c4c(c2)C(C)C(=O)N4CCC3)c1 (stereo not given) | / | 7% | ? | ? | / | 14%
C[C@@H]1CN([C@@H](C)CO)C(=O)CCCn2nncc2CO[C@H]1CN(C)Cc1ccc(Oc2ccccc2)cc1 | -25 | -42% | 16µM* | ? | / | -25%

High-throughput results from PubChem.
